# Marburg entry inh = Marburg virus entry inhibition; Marburg virus pseudotyped entry inhibition, cell reporter; 300,000 tested, 1.8% active; Potency, µM (highest dose often 37.8 µM), without a hit: at the highest dose activity change, negative = inhibition, most hits filed as inhibitors; calls by dose curve; tested in HEK293 cells; note: potency is the fitted concentration of half-maximal effect
# FMDV inh = blocks foot and mouth disease virus; AID 1159524; FMDV antiviral cell-based qHTS; Potency, µM (doses to about 57.9 µM), for the others: top-dose activity change, negative = inhibition, actives largely listed as inhibitors; 410,000 tested, 1.2% active; calls by dose curve; tested in HEK293T cells; note: read-out not given here; potency is the fitted concentration of half-maximal effect; nearly all actives have a fitted effect of over 45% in size
# Lassa entry inh = Lassa virus entry inhibition. Potency, µM (highest dose often 37.9 µM), without a hit: at the top dose activity change, negative = inhibition, actives largely listed as inhibitors. 300,000 tested, 1.2% active. AID 540256. Lassa virus pseudotype entry inhibition, cell reporter; calls by dose curve; tested in HEK293 cells; note: potency is the fitted concentration of half-maximal effect; nearly all actives have a fitted effect of over 50% in size
# HCMV antiviral = inhibitors of human cytomegalovirus. HFF cells, HCMV-luciferase reporter, 72 h; active compounds read low. AID 1259415. 410,000 tested, 4.5% active. activity change, negative = inhibition, % at 57.5 µM; in the data active = activity change below about -60%; inconclusive = no clear call, values can overlap the other calls; inactive = above about -39%
#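 After 16 h attachment at 37C, HFF cells received test compound and HCMV-luciferase (1 PFU/cell); reporter luminescence read 72 h later, data normalized against buffer-only and known inhibitor Salinomycin.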
# HCV inhibitor = blocks hepatitis C virus; AID 651820; Potency, µM (series often up to 41.8 µM), inactives show at the highest dose activity change, negative = inhibition, actives largely listed as inhibitors; Huh7.5.1 HCVcc-Cre infection, luciferase reporter, 44 h; 340,000 tested, 3.4% active; active = well fitted inhibition curve with a large enough effect; inconclusive = small, poorly fitted or top-dose-only effect, or another doubt; inactive = no such curve, though single readings can be large or run the other way; note: potency is the fitted concentration of half-maximal effect
#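 Seed cells (1,000/well) for 4 h; treat with compound and infect with HCVcc-Cre, moi about 0.5. Incubate 44 h, then detect luciferase activity.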
# The depositor's hits bear a star; ? = inconclusive; · = no result shown; + = active, no number; ! = not confirmed by another sample; [ ] = remark or other dose. Hits are enriched below; roughly 7.9% of the tested compounds scored in any of these assays. % is set by controls: 0 for no effect and ±100 for the full control effect.
SMILES,Marburg entry inh,FMDV inh,Lassa entry inh,HCMV antiviral,HCV inhibitor
CC[C@]12c3[nH]c4ccccc4c3CCN1C(=O)C(CC(=O)NC/C=C(\C)CCC=C(C)C)C[C@@H]2C(=O)N1CCN(C(=O)c2ccco2)CC1 (stereo not given in full),·,?,·,-13,?
CC(=O)NC(CC(=O)N1CCN(C(C)=O)CC1)c1ccccc1 (stereo not given),·,0%,·,-6,12%
Cn1nc(C(F)(F)F)c(-c2cccc(C(F)(F)F)c2)c1NC(=O)c1cccnc1,·,-22%,·,-78*,-1%
COc1ccc(/C=C/C(=O)OCC(=O)NCc2ccccc2)cc1OC,·,-24%,·,1,8%
COc1cc(CN(C)Cc2ccccc2)cc(OC)c1O,?,-12%,-5%,16,12%
CN1CCN(c2cc(-c3ccoc3)ncn2)CC1,·,-12%,·,·,·
CCOc1cc(C(Nc2cc(C)ccn2)c2ccc3cccnc3c2O)ccc1OC (stereo not given),?,-18%,5.6µM*,-97*,·
O=C(Nc1ccc2nc(SCC(=O)N3CCOCC3)sc2c1)c1ccccc1Cl,14%[46.1 µM],?,3%[46.1 µM],-83*,·
CCC(CO)Oc1cc(NCc2ccc(C)cc2)c2ncn(C(C)C)c2c1 (stereo not given),·,-2%,·,7,?
COc1ccc(N2CC(NC(=O)CCc3ccccc3)CC2=O)cc1OC (stereo not given),·,5%,17%[46.1 µM],9,·
COc1cccc(/C=C/C(=O)c2ccc[nH]2)c1,-21%,29%,?,-87*,-22%
CCc1ccc(/C=C/c2c[nH]c3ccccc23)[n+](CC)c1,?,?,13µM*,-97*,?
COc1ccccc1CNc1ncnc2sc(C(=O)N(C)C(C)C)c(C)c12,·,-11%,·,·,·
Cc1[nH]n(-c2ccccc2)c(=O)c1C=Nc1cccc2cccnc12,8.9µM*,-23%,?,-63*,3.5µM*
O=C1c2cccc3cccc(c23)C(=O)N1CCN1CCN(C(=S)Nc2ccc(Cl)cc2)CC1,9%,14%,1%,4,-14%
Cc1cccc(N(C)C(=O)CCS(=O)(=O)c2cccc3nonc23)c1,4%,-6%,10%,-66*,-7%
O=C(Cn1cc(C(F)(F)F)cc(Cl)c1=O)NC1CCS(=O)(=O)C1 (stereo not given),·,-15%,·,-35,-11%
CCN1CCN(c2ccc(NC(=O)CC3OC(=O)c4ccccc43)cc2C)CC1 (stereo not given),·,65%,·,46,·
CCOC(=O)c1ccc(NC(=O)C2=C(C)Nc3nc(SCc4ccc(Cl)cc4)nn3C2c2ccc(OC)cc2)cc1 (stereo not given),0%[46.1 µM],-12%,-14%[46.1 µM],4,·
Cc1ccc(S(=O)(=O)N2CCN(CC(=O)NC3CCCc4ccccc43)CC2)c(C)c1 (stereo not given),-2%,?,-9%,-24,?
Cc1ccc2cc(C=C(C#N)C#N)c(Cl)nc2c1,-1%,32µM*,1%,31,?
O=S(=O)(Nc1ncccn1)c1ccc(NC(=S)Nc2ccc(Cl)cc2)cc1,·,7%,·,-64*,-19%
Cc1ccc(CN2C[C@@H](Sc3nc(C)cc(C)n3)C[C@H]2C(=O)N2CCN(c3ccccc3F)CC2)cc1,·,30%,·,·,·
Cc1ccc(-c2[nH]ncc2/C=C(\C#N)C(=O)NC2CCCCC2)cc1,-28%[46.1 µM],?,?,-19,?
CSc1ccc(CN2CCC(C(=O)NCc3ccc(C)cc3)CC2)cc1,16µM*,-20%,?,-12,?
SMILES,Marburg entry inh,FMDV inh,Lassa entry inh,HCMV antiviral,HCV inhibitor
COc1cc(/C=C/C(=O)O)cc(OC)c1O,·,-13%,·,?,-11%
Cc1ccc(S(=O)(=O)c2nnn3c2nc(NC2CCCCC2)c2sccc23)cc1C,·,-10%,?,-92*,·
CC(C)(C)OC(=O)N(Cc1ccccc1)Cc1cccc(OCc2cccc(NC(=O)C3CC3)c2)c1,·,?,·,?,1.3µM*
CCOC(=O)c1csc(NC(=O)c2ccc3c(c2)OCCO3)n1,?,-36%,?,·,14µM*
CN(C)c1nc(-c2ccccn2)nnc1-c1ccccc1,?,-2%,?,-103*,?
CCc1ccc(-c2cc(C(F)(F)F)n3nc(C(=O)Nc4c(C)nn(Cc5ccc(F)cc5)c4C)cc3n2)s1,?,?,3%,-37,1.6µM*
CC(C)OC(=O)/C(=C/c1ccco1)c1ccccc1,-20%[14.2 µM],-14%,19%,-12,5%
Cc1cccc2c1N(C(=O)CN1C(=O)c3ccccc3C1=O)C(C)(C)c1ssc(=S)c1-2,?,?,0%,-25,-20%
COc1cc(CNC(=O)c2cc(-c3ccccc3)n[nH]2)cc(OC)c1OC,·,-24%,11%[46.1 µM],-19,·
Cc1cnc(-n2ncc(C(=O)NCCc3cccnc3)c2C)nc1-c1cccs1,·,-5%,·,·,·
CCOC(=O)c1c(C)oc2nc(C)nc(N3CCN(c4cccc(C(F)(F)F)c4)CC3)c12,·,?,-14%[46.1 µM],-64*,·
COc1ccc2[nH]c(=O)c(CN(CC3CCCO3)C(=O)Nc3ccccc3OC)cc2c1 (stereo not given),?,-25%,?,-1,?
CCOC(=O)C1CCN(Cc2cnc(Oc3ccc(OC)cc3)s2)CC1,-11%,-11%,1.5µM*,11,6%
Cc1cccc(C(=O)N[C@H]2CC[C@@]34CCCN3C(=O)CCC[C@H]4[C@H]2Cc2ccccc2)c1,·,·,·,-27,·
CC1(C)CN(c2cccc(Br)c2)C1=O,19%[46.1 µM],-10%,10%,8,9%
COc1cccc(CNS(=O)(=O)c2ccc3c(c2)C(C)(C)C(=O)N3C)c1,·,26%,·,·,0%
Cc1cc(C)c(Cn2c3ccccc3c3cnn(CC(=O)NCc4ccccn4)c(=O)c32)c(C)c1,?,?,?,-62*!,?
Cc1ccc(-c2nnc(N3CCN(C(=O)CN4CCOCC4)CC3)c3ccccc23)cc1,-10%,-2%,-11%,11,10µM*!
COc1ccc(N(C)S(=O)(=O)c2cccc(C(=O)NC3CCC(C)CC3)c2)cc1 (stereo not given),?,-19%,?,-62*,?
COC(=O)[C@H](CC(C)C)NS(=O)(=O)N(Cc1ccccc1)[C@@H](CC(C)C)C(=O)OC,·,-18%,·,25,-2%
Cc1noc(C)c1-c1cc(NCc2cccs2)ncn1,·,1%,·,·,·
COCc1ccc(C(=O)N2CCCC(C(=O)c3ccc(SC)cc3)C2)s1 (stereo not given),-12%,?,-31%,-87*,·
CCOc1ccc(C(=O)Nc2ccc(-c3nc4cc(CC)ccc4o3)cc2)cc1,·,-25%,-3%[46.1 µM],-74*,·
NS(=O)(=O)c1ccc(N/N=C/c2cn(-c3ccccc3)nc2-c2cccs2)cc1,?,-25%,?,-77*,1.8µM*
Cc1onc(-c2c(F)cccc2Cl)c1C(=O)Nc1cc2cc([N+](=O)[O-])ccc2oc1=O,·,-19%,·,-16,·
Cc1ccc(Cl)cc1NC(=O)COC(=O)c1ccccc1O,·,-1%,·,-27,11%
Cc1ccc2nc(-c3ccc(NC(=S)NC4CC(C)(C)NC(C)(C)C4)cc3)sc2c1,?,63%,?,-102*,?
COc1ccc2cc(/C=C3\SC(=S)NC3=O)c(N3CCOCC3)nc2c1,11µM*,28µM*,?,-88*,?
N#Cc1c([N+](=O)[O-])cc([N+](=O)[O-])cc1S(=O)(=O)Cc1ccccc1,?,28µM*,11µM*,-99*,10µM*
